Reference: PubChem BioAssay (EPA / NIEHS)
Active and inactive are the calls of the source. How the source made its calls: active means hit-call score of the fitted dose curve at least 0.9, where 1 is the maximum; inactive means score below 0.9.

How the values were obtained:
[1] = Tanguay_ZF_120hpf_CRAN: Oregon State University Tanguay Lab 120 Hour Post-fertilization zebrafish Assay for Craniofacial Malformation (AID 2284397)
Procedure, shortened: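 Scoring of craniofacial malformation as a binary endpoint was done at 120 hpf by brightfield microscopy and was not done in dead embryos. Exposure was static, starting at 6 hpf, in dechorionated wild-type embryos held singly at 28C with 0.64% DMSO final.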

[2] = Tanguay_ZF_120hpf_AXIS: Oregon State University Tanguay Lab 120 Hour Post-fertilization zebrafish Assay for Axial Malformation (AID 2284398)
Procedure, shortened: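 Scoring was binary (present or absent) for body-axis defects, judged by brightfield imaging at 120 hpf in surviving larvae. Exposure was static at 28C from 6 hpf in chorion-free 5D wild-type embryos, with 0.64% DMSO vehicle.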

[3] = Tanguay_ZF_120hpf_MORT: Oregon State University Tanguay Lab 120 Hour Post-fertilization zebrafish Assay for Mortality (AID 2284399)
Procedure, shortened: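 Mortality, recorded present/absent via brightfield imaging at 24 and 120 hpf, in 5D zebrafish embryos exposed statically from 6 hpf after pronase chorion removal. Exposure at 28C, 0.64% DMSO vehicle, DMSO baseline.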

[4] = Tanguay_ZF_120hpf_EDEM: Oregon State University Tanguay Lab 120 Hour Post-fertilization zebrafish Assay for Edema Malformation (AID 2284400)
Procedure, shortened: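 Edema recorded as a binary endpoint under brightfield at 120 hpf, excluding embryos that died. Exposure was static, sealed, 28C, from 6 hpf in dechorionated wild-type larvae, final DMSO 0.64%, DMSO as baseline.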

[5] = Tanguay_ZF_120hpf_BRN: Oregon State University Tanguay Lab 120 Hour Post-fertilization zebrafish Assay for Brain Region Malformation (AID 2284402)
Procedure, shortened: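 Binary brightfield scoring of brain malformation at 120 hpf in 5D wild-type larvae, chorion removed with pronase at 4 hpf. Static exposure began at 6 hpf, 28C, sealed plates, DMSO 0.64% (vol/vol) as vehicle baseline.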

[6] = Tanguay_ZF_120hpf_TCHR: Oregon State University Tanguay Lab 120 Hour Post-fertilization zebrafish Assay for Touch Responsive (AID 2284403)
Procedure, shortened: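 Binary touch-response calls are made at 120 hpf in 5D wild-type zebrafish larvae. These larvae were dechorionated with pronase and exposed singly from 6 hpf in sealed, dark plates at 28 °C with 0.64% DMSO final; dead embryos are excluded.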

[7] = CCTE_Padilla_ZF_Score.Spine: CCTE's 144 Hour Post-fertilization zebrafish Assay Score for Spine Malformation, Padilla Lab (AID 2284407)
Procedure, shortened: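 Spine malformation scored at 6 dpf by two independent blinded observers under stereomicroscope, after static sealed exposure from 6–8 hpf at 26C in Hanks' solution with rinse on 5 dpf. Positive-direction fit against DMSO control.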

[8] = CCTE_Padilla_ZF_Score.Swim_bladder: CCTE's 144 Hour Post-fertilization zebrafish Assay Score for Swim Bladder Malformation, Padilla Lab (AID 2284408)
Procedure, shortened: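 Swim bladder inflation scored at 6 dpf by two blinded observers under a stereo microscope. Exposure ran from 6–8 hpf in sealed wells of 10% Hanks' at 26C, with rinsing at 5 dpf; DMSO served as baseline.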

[9] = CCTE_Padilla_ZF_Score.Position: CCTE's 144 Hour Post-fertilization zebrafish Assay Score for Position, Padilla Lab (AID 2284409)
Procedure, shortened: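 Wild-type zebrafish embryos (with chorions) exposed singly from 6–8 hpf in sealed wells of Hanks' solution at 26C, rinsed at 5 dpf. At 6 dpf, blinded assessors scored abnormal water-column position by brightfield stereomicroscopy, relative to DMSO.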

[10] = CCTE_Padilla_ZF_Score.Living: CCTE's 144 Hour Post-fertilization zebrafish Assay Score for Viability, Padilla Lab (AID 2284410);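 further: larval death at 6 dpf judged by absent heartbeat or coagulation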
Procedure, shortened: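 Mortality at 6 dpf, judged as absent heartbeat or coagulation by two blinded observers, after sealed static exposure beginning at 6–8 hpf at 26C. Larvae were rinsed free of chemical at 5 dpf, and activity was fitted relative to DMSO.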

[11] = CCTE_Padilla_ZF_Score.General: CCTE's 144 Hour Post-fertilization zebrafish Assay Score for General Malformation, Padilla Lab (AID 2284411)
Procedure, shortened: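 Malformation, death and hatching were scored at 6 dpf by two blinded observers under a stereo microscope. Embryos were dosed singly from 6-8 hpf in sealed plates of 10% Hanks' at 26C and rinsed on 5 dpf; DMSO baseline.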

[12] = CCTE_Padilla_ZF_Score.Tail: CCTE's 144 Hour Post-fertilization zebrafish Assay Score for Tail Malformation, Padilla Lab (AID 2284414)
Procedure, shortened: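 Tail malformations were scored at 6 dpf by two blinded assessors under a stereo microscope. Chorionated embryos had been exposed from 6-8 hpf in sealed wells of 10% Hanks' at 26 C, then rinsed free of chemical at 5 dpf.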

[13] = CCTE_Padilla_ZF_Score.Any: CCTE's 144 Hour Post-fertilization zebrafish Assay Score for Any Mortality or Malformation, Padilla Lab (AID 2284416)
Procedure, shortened: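 Wild-type zebrafish embryos with chorions, one per well in 10% Hanks' from 6–8 hpf, dosed in sealed plates at 26 C, 14:10 h light:dark; rinsed at 5 dpf; blinded scoring at 6 dpf for death or malformation, versus DMSO.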

[14] = CCTE_Padilla_ZF_Score.Blood_pooling: CCTE's 144 Hour Post-fertilization zebrafish Assay Score for Blood Pooling, Padilla Lab (AID 2284415)
Procedure, shortened: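 Blood pooling was scored at 6 dpf under a stereo microscope by two blinded assessors, fitted upward against DMSO. Single embryos were dosed at 6–8 hpf in 10% Hanks', kept sealed at 26C (14:10 h cycle) and rinsed at 5 dpf.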

[15] = CCTE_Padilla_ZF_Score.Edema: CCTE's 144 Hour Post-fertilization zebrafish Assay Score for Edema Malformation, Padilla Lab (AID 2284406)
Procedure, shortened: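 Edema scored at 6 dpf by two blinded observers under a stereo microscope, in single outbred wild-type larvae exposed from 6-8 hpf in sealed wells (Hanks', 26C, 14:10 h light) and chemical-free after a 5 dpf rinse.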

[16] = Tanguay_ZF_120hpf_ANY: Oregon State University Tanguay Lab 120 Hour Post-fertilization zebrafish Assay for Any Mortality and Malformation (AID 2284404)
Procedure, shortened: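 Dechorionated Tropical 5D wild-type embryos, one per well from 6 hpf, static exposure in sealed, dark plates at 28C until 120 hpf, 0.64% DMSO final. Brightfield scoring of mortality and malformations as binary presence/absence, pooling 13 morphology endpoints.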

[17] = CCTE_Padilla_ZF_Score.Craniofacial: CCTE's 144 Hour Post-fertilization zebrafish Assay Score for Craniofacial Malformation, Padilla Lab (AID 2284405)
Procedure, shortened: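 Craniofacial defects were scored at 6 dpf by two blinded observers using stereomicroscopy. Exposure of wild-type embryos began at 6–8 hpf in sealed wells of 10% Hanks' solution at 26C, with chemical removed by rinsing at 5 dpf.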

[18] = test system: TTR (gene 7276); experiment: CCTE_GLTED_hTTR_0.125uM: CCTE's human Transthyretin (hTTR) Inhibition Assay, with 0.125uM TTR, Great Lakes Toxicology and Ecology Division (GLTED) Lab (AID 2284431);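 further: hits lower the fluorescence signal relative to DMSO baseline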
Procedure, shortened: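 TTR 0.125uM + test chemical, 2 h; ANSA probe displacement; ex 380/em 475 fluorescence; signal loss vs DMSO control.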

FC(F)(F)C(F)(F)C(F)(F)C(F)(F)C(F)(F)CCI
outcome [1]: inactive
outcome [2]: inactive
outcome [3]: inactive
outcome [4]: inactive
outcome [5]: inactive
outcome [6]: inactive
outcome [7]: inactive
AC50 [8]: 30.4 µM (active)
outcome [9]: inactive
outcome [10]: inactive
AC50 [11]: 54.7 µM (active)
outcome [12]: inactive
AC50 [13]: 31.9 µM (active)

O=C(O)C(F)(F)C(F)(F)F
outcome [1]: inactive
outcome [3]: inactive
outcome [4]: inactive
outcome [5]: inactive
outcome [6]: inactive
outcome [7]: inactive
outcome [8]: inactive
outcome [9]: inactive
outcome [10]: inactive
outcome [11]: inactive
outcome [12]: inactive
outcome [14]: inactive
outcome [13]: inactive

O=C(O)C(F)(F)C(F)(F)C(F)(F)C(F)(F)C(F)(F)C(F)(F)C(F)(F)C(F)(F)C(F)(F)C(F)(F)C(F)(F)C(F)(F)F
outcome [1]: inactive
outcome [2]: inactive
AC50 [3]: 7.47 µM (active)
outcome [4]: inactive
outcome [5]: inactive
outcome [6]: inactive
outcome [15]: inactive
outcome [7]: inactive
outcome [8]: inactive
outcome [9]: inactive
outcome [10]: inactive
outcome [11]: inactive
outcome [13]: inactive

C=CC(=O)OCC(F)(F)C(F)(F)C(F)(F)C(F)(F)COC(=O)C=C
outcome [1]: inactive
AC50 [3]: 17.5 µM (active)
outcome [4]: inactive
outcome [5]: inactive
outcome [6]: inactive
AC50 [16]: 14.2 µM (active)
outcome [7]: inactive
AC50 [8]: 4.37 µM (active)
outcome [9]: inactive
AC50 [10]: 9.44 µM (active)
outcome [11]: inactive
outcome [14]: inactive
AC50 [13]: 4.38 µM (active)

FC1CC(F)(F)C(F)(F)C1(F)F (stereo not drawn)
outcome [1]: inactive
outcome [3]: inactive
outcome [4]: inactive
outcome [5]: inactive
outcome [6]: inactive

FC(F)(F)C(F)(F)C(F)(F)C(F)(F)C(F)(F)C(F)(F)C(F)(F)Br
outcome [1]: inactive
outcome [3]: inactive
outcome [4]: inactive
outcome [5]: inactive
outcome [6]: inactive
outcome [16]: inactive
outcome [17]: inactive
outcome [7]: inactive
outcome [8]: inactive
outcome [9]: inactive
outcome [10]: inactive
outcome [11]: inactive
outcome [13]: inactive

CCCCCCCCCCCCCCCC[N+](C)(C)Cc1ccccc1
outcome [11]: inactive

CCCCCCS
outcome [11]: inactive

Cc1ccc(S(=O)(=O)NCl)cc1
AC50 [18]: 44.5 µM (active)

FC(F)(F)C(F)(F)C(F)(F)C(F)(F)C(F)(F)C(F)(F)C(F)(F)C(F)(F)F
outcome [1]: inactive
outcome [3]: inactive
outcome [4]: inactive
outcome [5]: inactive
outcome [6]: inactive
outcome [7]: inactive
outcome [8]: inactive
outcome [9]: inactive
outcome [10]: inactive
outcome [11]: inactive
outcome [13]: inactive

CC(Cc1ccc(O)c(O)c1)C(C)Cc1ccc(O)c(O)c1 (stereo not drawn)
AC50 [18]: 0.0909 µM (active)

FC(F)(F)C(F)(F)C(F)(F)N(C(F)(F)C(F)(F)C(F)(F)F)C(F)(F)C(F)(F)C(F)(F)F
outcome [1]: inactive
outcome [3]: inactive
outcome [4]: inactive
outcome [5]: inactive
outcome [6]: inactive
outcome [7]: inactive
outcome [8]: inactive
outcome [9]: inactive
outcome [10]: inactive
outcome [11]: inactive
outcome [13]: inactive

NC(=O)C(F)(F)C(F)(F)C(F)(F)C(F)(F)F
outcome [1]: inactive
outcome [3]: inactive
outcome [4]: inactive
outcome [5]: inactive
outcome [6]: inactive
outcome [7]: inactive
outcome [8]: inactive
outcome [9]: inactive
outcome [10]: inactive
outcome [11]: inactive
outcome [13]: inactive

FC(F)(F)C(F)(F)C(F)(F)C(F)(F)C(F)(F)C(F)(F)C(F)(F)C(F)(F)CCS
outcome [1]: inactive
outcome [3]: inactive
outcome [4]: inactive
outcome [5]: inactive
outcome [6]: inactive
outcome [7]: inactive
outcome [8]: inactive
outcome [9]: inactive
outcome [10]: inactive
outcome [11]: inactive
outcome [13]: inactive

CCCCNc1ccccc1
outcome [11]: inactive

FC(F)(F)C(F)(F)C(F)(F)C(F)(F)CCI
outcome [1]: inactive
outcome [3]: inactive
outcome [4]: inactive
outcome [5]: inactive
outcome [6]: inactive
outcome [7]: inactive
outcome [8]: inactive
outcome [9]: inactive
outcome [10]: inactive
outcome [11]: inactive
outcome [13]: inactive

O=C(O)C(F)(F)C(F)(F)C(F)F
outcome [1]: inactive
outcome [3]: inactive
outcome [4]: inactive
outcome [5]: inactive
outcome [6]: inactive
outcome [7]: inactive
outcome [8]: inactive
outcome [9]: inactive
outcome [10]: inactive
outcome [11]: inactive
outcome [13]: inactive

OCCCC(F)(F)C(F)(F)C(F)(F)C(F)(F)C(F)(F)C(F)(F)C(F)(F)F
outcome [1]: inactive
outcome [3]: inactive
outcome [4]: inactive
outcome [5]: inactive
outcome [6]: inactive
outcome [7]: inactive
AC50 [8]: 88.1 µM (active)
outcome [9]: inactive
outcome [10]: inactive
outcome [11]: inactive
outcome [14]: inactive
AC50 [13]: 38.7 µM (active)
